Source: the supplement of paper PMC10849652
Targets with a hit are over-represented here; the source holds about 7,900 in all. About 0.6% of all pairs of compound and target were hits.

How the values were obtained:
Experiment in all cases: log2 fold change, soluble protein after heating vs DMSO (PISA); higher = thermal stabilisation; K562 cells, 10 uM, 30 min; active = over 0.2 and 3.5 SD of the protein, either way, in both replicates (recomputed)
[1] = compound: CC1=C(C=C(C=C1)NC(=O)C2=CC(=CC=C2)C(C)(C)C#N)NC3=CC4=C(C=C3)N=CN(C4=O)C
Outline: (§1)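 K562 cells at 2×10^6 cells/mL were treated for 30 min with 10 μM compound, and aliquots were heated for 3 min over 48°C-58°C before pooling. Extraction used PBS with 0.5% NP-40 at 4°C, and soluble protein was the supernatant after 21,000xg for 90 min, measured by TMTpro 16plex LC-MS/MS with channel sums equalised. Thermal stability values, relative to control samples and from duplicates, are log2 fold changes.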

[2] = compound: CC1=C(C=C(C=C1)NC(=O)C2=CC(=CC=C2)N(C)C)NC(=O)C3=CC=C(C=C3)O
Outline: as §1

[3] = compound: CC1=CC=C(C=C1)SC2=C3C=C(SC3=CN=C2)C(=O)N
Outline: as §1

[4] = compound: CC1=NC(=CC=C1)C2=C(N=C(N2)C(C)(C)C)C3=CC4=NC=CN=C4C=C3
Outline: as §1

Nexturastat A = compound: CCCCN(Cc1ccc(C(=O)NO)cc1)C(=O)Nc1ccccc1 [Nexturastat A]
Outline: as §1

vemurafenib = compound: CCCS(=O)(=O)Nc1ccc(F)c(C(=O)c2c[nH]c3ncc(-c4ccc(Cl)cc4)cc23)c1F [vemurafenib]
Outline: as §1

[5] = compound: CCCS(=O)(=O)Nc1ccc(F)c(C(=O)c2c[nH]c3ncc(Cl)cc23)c1F
Outline: as §1

[6] = compound: CCCc1cc(C)[nH]c(=O)c1CNC(=O)c1cc(-c2ccnc(N3CCN(C)CC3)c2)cc2c1cnn2C(C)C
Outline: as §1

givinostat = compound: CCN(CC)Cc1ccc2cc(COC(=O)Nc3ccc(C(=O)NO)cc3)ccc2c1 [givinostat]
Outline: as §1

barasertib = compound: CCN(CCCOc1ccc2c(Nc3cc(CC(=O)Nc4cccc(F)c4)[nH]n3)ncnc2c1)CCOP(=O)(O)O [barasertib]
Outline: as §1

[7] = compound: CC[C@@H]1C(=O)N(C)c2cnc(Nc3ccc(C(=O)NC4CCN(C)CC4)cc3OC)nc2N1C1CCCC1
Outline: as §1

volasertib = compound: CC[C@@H]1C(=O)N(C)c2cnc(Nc3ccc(C(=O)N[C@H]4CC[C@H](N5CCN(CC6CC6)CC5)CC4)cc3OC)nc2N1C(C)C [volasertib]
Outline: as §1

[8] = compound: CC[C@H](C)N1C=C(C2=C(C=C(C=C21)C3=CN=C(C=C3)N4CCNCC4)C(=O)NCC5=C(C=C(NC5=O)C)C)C
Outline: as §1

epoxomicin = compound: CC[C@H](C)[C@@H](C(=O)N[C@@H]([C@@H](C)O)C(=O)N[C@@H](CC(C)C)C(=O)[C@]1(CO1)C)NC(=O)[C@H]([C@@H](C)CC)N(C)C(=O)C [epoxomicin]
Outline: as §1

[9] = compound: CCn1c(C(=O)N(C2CC2)C2CC2)cc2c3c(ncn3C)c(Nc3cc(C)n(C)n3)nc21
Outline: as §1

[10] = compound: CCn1cc(-c2ccnc3[nH]c(-c4cccc(CN(C)C)c4)cc23)c(-c2ccc(NC(=O)N(C)C)cc2)n1
Outline: as §1

[11] = compound: CN(C)CC(=O)Nc1ccc2[nH]c(=O)c3ccccc3c2c1
Outline: as §1

rosiglitazone = compound: CN(CCOC1=CC=C(C=C1)C[C@H]2C(=O)NC(=O)S2)C3=CC=CC=N3 (racemic) [rosiglitazone]
Outline: as §1

[12] = compound: CN1C2=C(C3=C1C(=O)N(N=C3)CC4=CC(=CC=C4)N)SC(=C2)S(=O)C
Outline: as §1

[13] = compound: CN1CCC(CNc2ccc3ncc(-c4cccc(OC(F)(F)F)c4)n3n2)CC1
Outline: as §1

Measured: log2 fold change

TSEN2 (UniProt Q8NCE0)
UniProt Q8NCE0, sequence (Q8NCE0 whole entry, looked up): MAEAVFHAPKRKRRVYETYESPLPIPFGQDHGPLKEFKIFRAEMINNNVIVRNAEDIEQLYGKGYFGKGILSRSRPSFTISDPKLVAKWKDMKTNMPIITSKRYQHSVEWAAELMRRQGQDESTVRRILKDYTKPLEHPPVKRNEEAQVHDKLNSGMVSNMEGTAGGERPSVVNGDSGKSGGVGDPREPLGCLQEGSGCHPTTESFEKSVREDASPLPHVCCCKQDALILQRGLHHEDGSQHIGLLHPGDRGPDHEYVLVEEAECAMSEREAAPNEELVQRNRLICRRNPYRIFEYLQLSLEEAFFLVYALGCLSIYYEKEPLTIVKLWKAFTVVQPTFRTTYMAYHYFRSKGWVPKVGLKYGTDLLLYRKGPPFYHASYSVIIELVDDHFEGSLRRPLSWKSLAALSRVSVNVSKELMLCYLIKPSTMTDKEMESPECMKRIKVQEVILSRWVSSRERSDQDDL
active: [1] 0.306
inactive: [2] 0.015 | [3] 0.014 | [4] -0.02 | Nexturastat A -0.013 | vemurafenib 0.058 | [5] 0.063 | [6] 0.097 | givinostat 0.012 | barasertib 0.073 | [7] -0.019 | volasertib -0.146 | [8] 0.053 | epoxomicin 0.078 | [9] -0.021 | [10] -0.082 | [11] 0.086 | rosiglitazone 0.077 | [12] -0.04 | [13] 0.034

TUT4 (UniProt Q5TAX3)
inactive: [1] -0.124 | [2] -0.106 | [3] -0.081 | [4] -0.121 | Nexturastat A 0.449 | vemurafenib -0.129 | [5] -0.008 | [6] -0.124 | givinostat 0.069 | barasertib 0.027 | [7] -0.064 | volasertib -0.229 | [8] -0.15 | epoxomicin -0.219 | [9] -0.041 | [10] 0.046 | [11] 0.018 | rosiglitazone -0.012 | [13] -0.235
active: [12] 0.566

UTP14A (UniProt Q9BVJ6)
inactive: [1] 0.028 | [2] 0.008 | [3] -0.002 | [4] -0.068 | Nexturastat A 0.194 | vemurafenib -0.066 | [5] 0.028 | [6] 0.109 | givinostat 0.048 | barasertib -0.112 | [7] 0.092 | volasertib 0.176 | [8] 0.028 | epoxomicin -0.144 | [9] 0.028 | [10] 0.106 | [11] -0.136 | rosiglitazone -0.106 | [12] 0.263 | [13] 0.106

WDR47 (UniProt O94967)
inactive: [1] -0.031 | [2] -0.031 | [3] 0.07 | [4] 0.127 | Nexturastat A -0.048 | vemurafenib -0.023 | [5] -0.045 | [6] -0.004 | givinostat 0.004 | barasertib -0.007 | [7] 0.011 | volasertib -0.112 | [8] -0.02 | epoxomicin -0.037 | [9] -0.047 | [10] -0.055 | [11] -0.012 | rosiglitazone -0.003 | [12] 0.029 | [13] 0.234

WDR46 (UniProt O15213)
UniProt O15213, sequence (O15213 whole entry, looked up): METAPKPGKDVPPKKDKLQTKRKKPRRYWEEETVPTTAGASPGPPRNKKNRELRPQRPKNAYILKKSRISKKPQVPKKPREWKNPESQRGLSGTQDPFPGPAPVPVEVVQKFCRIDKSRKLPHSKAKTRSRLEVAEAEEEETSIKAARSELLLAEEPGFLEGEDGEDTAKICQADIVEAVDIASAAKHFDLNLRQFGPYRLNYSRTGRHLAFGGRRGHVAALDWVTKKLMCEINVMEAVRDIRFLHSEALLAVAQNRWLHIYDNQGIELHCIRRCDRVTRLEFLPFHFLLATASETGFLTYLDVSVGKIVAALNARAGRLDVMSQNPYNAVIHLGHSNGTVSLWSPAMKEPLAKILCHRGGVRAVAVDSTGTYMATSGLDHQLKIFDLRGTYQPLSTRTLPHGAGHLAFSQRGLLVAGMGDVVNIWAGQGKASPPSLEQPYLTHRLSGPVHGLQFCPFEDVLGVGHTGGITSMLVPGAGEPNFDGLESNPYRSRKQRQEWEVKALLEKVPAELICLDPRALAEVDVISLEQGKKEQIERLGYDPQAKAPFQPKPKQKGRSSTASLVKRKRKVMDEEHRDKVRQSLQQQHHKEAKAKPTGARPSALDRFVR
inactive: [1] 0.039 | [2] -0.021 | [3] -0.001 | [4] -0.102 | Nexturastat A 0.216 | vemurafenib -0.135 | [5] -0.026 | [6] 0.136 | givinostat -0.05 | barasertib -0.064 | [7] 0.195 | volasertib 0.073 | [8] -0.085 | epoxomicin -0.417 | [9] 0.008 | [10] 0.288 | [11] -0.2 | rosiglitazone -0.077 | [12] 0.311 | [13] 0.389

WDHD1 (UniProt O75717)
active: volasertib -0.458
inactive: [1] 0.057 | [2] -0.043 | [3] 0.013 | [4] 0.072 | Nexturastat A -0.053 | vemurafenib 0.066 | [5] 0.095 | [6] 0.022 | givinostat 0.053 | barasertib 0.055 | [7] -0.209 | [8] 0.079 | epoxomicin 0.071 | [9] -0.018 | [10] -0.033 | [11] 0.051 | rosiglitazone 0.072 | [12] -0.063 | [13] -0.118

TMEM63B (UniProt Q5T3F8)
inactive: [1] 0.095 | [2] 0.014 | [3] 0.006 | [4] 0.004 | Nexturastat A 0.051 | vemurafenib 0.009 | [5] -0.011 | [6] -0.044 | givinostat 0.014 | barasertib -0.038 | [7] -0.001 | volasertib 0.071 | [8] -0.019 | epoxomicin 0.039 | [9] 0.041 | [10] 0.011 | [11] -0.052 | rosiglitazone -0.052 | [12] 0.042 | [13] -0.073

TMEM161A (UniProt Q9NX61)
active: volasertib -0.477
inactive: [1] -0.045 | [2] 0.12 | [3] 0.014 | [4] -0.012 | Nexturastat A -0.059 | vemurafenib 0.045 | [5] 0.225 | [6] -0.048 | givinostat 0.024 | barasertib -0.017 | [7] 0.033 | [8] -0.08 | epoxomicin 0.049 | [9] 0.034 | [10] 0.014 | [11] -0.009 | rosiglitazone 0.088 | [12] -0.026 | [13] -0.265

TMEM173 (UniProt Q86WV6)
UniProt Q86WV6, sequence (Q86WV6 whole entry, looked up): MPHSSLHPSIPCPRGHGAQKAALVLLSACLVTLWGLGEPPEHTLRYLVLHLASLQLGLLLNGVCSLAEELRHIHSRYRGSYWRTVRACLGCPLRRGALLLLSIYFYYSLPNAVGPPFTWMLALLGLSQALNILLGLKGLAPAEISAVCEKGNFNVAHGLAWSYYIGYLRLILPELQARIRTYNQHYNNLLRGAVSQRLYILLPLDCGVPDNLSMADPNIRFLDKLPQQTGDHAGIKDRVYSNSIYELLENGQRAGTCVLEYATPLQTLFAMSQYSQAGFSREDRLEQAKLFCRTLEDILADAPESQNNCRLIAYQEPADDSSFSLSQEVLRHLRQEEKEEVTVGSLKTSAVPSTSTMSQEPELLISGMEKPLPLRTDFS
inactive: [1] -0.037 | [2] -0.01 | [3] -0.043 | [4] -0.008 | Nexturastat A -0.212 | vemurafenib 0.056 | [5] -0.043 | [6] -0.008 | givinostat -0.076 | barasertib 0.055 | [7] 0.219 | volasertib 0.156 | [8] 0.086 | epoxomicin 0.026 | [9] 0.021 | [10] -0.017 | [11] 0.032 | rosiglitazone 0.044 | [12] -0.049
active: [13] 0.293

TNPO3 (UniProt Q9Y5L0)
inactive: [1] 0.028 | [2] 0.004 | [3] 0.057 | [4] 0.003 | Nexturastat A -0.036 | vemurafenib 0.069 | [5] 0.08 | [6] 0.003 | givinostat 0.029 | barasertib 0.019 | [7] -0.182 | [8] 0.039 | epoxomicin 0.041 | [9] 0.002 | [10] -0.075 | [11] 0.041 | rosiglitazone 0.046 | [12] -0.036 | [13] -0.128
active: volasertib -0.406

WASHC2A (UniProt Q641Q2)
inactive: [1] -0.053 | [2] -0.012 | [3] -0.039 | [4] -0.014 | Nexturastat A 0.004 | vemurafenib -0.041 | [5] -0.005 | [6] 0.085 | givinostat 0.004 | barasertib 0.032 | [7] -0.058 | volasertib -0.15 | [8] 0.026 | epoxomicin 0.022 | [9] 0.018 | [10] 0.052 | [11] -0.046 | rosiglitazone -0.004 | [12] 0.037 | [13] -0.18

WDR11 (UniProt Q9BZH6)
inactive: [1] -0.004 | [2] 0.057 | [3] -0.008 | [4] -0.016 | Nexturastat A -0.097 | vemurafenib -0.089 | [5] -0.084 | [6] -0.105 | givinostat 0.035 | barasertib 0.034 | [7] 0.079 | volasertib 0.031 | [8] -0.183 | epoxomicin 0 | [9] 0.062 | [10] 0.089 | [11] -0.061 | rosiglitazone 0.08 | [12] 0.009 | [13] -0.131

UBXN10 (UniProt Q96LJ8)
UniProt Q96LJ8, sequence (Q96LJ8 whole entry, looked up): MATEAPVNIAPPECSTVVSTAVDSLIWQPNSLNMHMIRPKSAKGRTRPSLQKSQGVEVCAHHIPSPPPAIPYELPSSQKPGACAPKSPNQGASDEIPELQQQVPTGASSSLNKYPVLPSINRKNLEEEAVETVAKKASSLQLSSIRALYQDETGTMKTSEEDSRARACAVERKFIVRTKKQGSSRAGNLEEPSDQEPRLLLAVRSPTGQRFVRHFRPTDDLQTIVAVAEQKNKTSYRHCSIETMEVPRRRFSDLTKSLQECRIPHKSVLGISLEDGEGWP
inactive: [1] 0.007 | [2] -0.026 | [3] -0.071 | [4] 0.037 | Nexturastat A 0.107 | vemurafenib -0.264 | [5] -0.024 | [6] -0.115 | givinostat 0.059 | barasertib -0.068 | [7] -0.057 | volasertib -0.319 | [8] 0.156 | epoxomicin 0.127 | [9] 0.034 | [10] 0.014 | [11] -0.088 | rosiglitazone 0.009 | [12] 0.087 | [13] -0.103

VPS53 isoform 4 (UniProt Q5VIR6)
UniProt Q5VIR6, sequence (Q5VIR6 whole entry, looked up): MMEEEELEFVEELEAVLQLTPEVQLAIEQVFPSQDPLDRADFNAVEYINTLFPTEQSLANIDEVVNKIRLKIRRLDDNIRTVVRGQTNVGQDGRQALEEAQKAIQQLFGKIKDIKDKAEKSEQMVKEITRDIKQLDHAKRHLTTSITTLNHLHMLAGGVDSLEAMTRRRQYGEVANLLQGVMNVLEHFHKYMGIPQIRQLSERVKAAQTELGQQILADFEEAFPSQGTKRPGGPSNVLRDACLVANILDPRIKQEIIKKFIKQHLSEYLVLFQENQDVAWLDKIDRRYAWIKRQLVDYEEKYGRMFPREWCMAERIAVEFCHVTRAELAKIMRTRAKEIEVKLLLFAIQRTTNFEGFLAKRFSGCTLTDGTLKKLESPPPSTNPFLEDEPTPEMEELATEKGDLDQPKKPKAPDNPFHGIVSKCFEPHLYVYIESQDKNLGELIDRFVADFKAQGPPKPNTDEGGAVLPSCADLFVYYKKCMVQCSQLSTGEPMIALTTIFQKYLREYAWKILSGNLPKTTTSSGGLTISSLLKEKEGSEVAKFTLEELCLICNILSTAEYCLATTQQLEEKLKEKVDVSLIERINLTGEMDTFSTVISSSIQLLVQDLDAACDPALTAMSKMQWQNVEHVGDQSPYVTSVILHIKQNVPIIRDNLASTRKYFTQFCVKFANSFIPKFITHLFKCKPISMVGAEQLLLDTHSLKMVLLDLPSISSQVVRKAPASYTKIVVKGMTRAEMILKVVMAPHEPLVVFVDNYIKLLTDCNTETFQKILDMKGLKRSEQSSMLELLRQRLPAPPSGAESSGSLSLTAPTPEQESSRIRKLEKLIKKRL
inactive: [1] -0.037 | [2] -0.053 | [3] 0.01 | [4] -0.031 | Nexturastat A 0.022 | vemurafenib 0.046 | [5] 0.003 | [6] 0.03 | givinostat 0.045 | barasertib 0.045 | [7] -0.095 | [8] 0.033 | epoxomicin 0.041 | [9] -0.094 | [10] 0.022 | [11] 0.007 | rosiglitazone 0.023 | [12] 0.016 | [13] -0.128
active: volasertib -0.358

VPS35L (UniProt Q7Z3J2)
UniProt Q7Z3J2, sequence (Q7Z3J2 whole entry, looked up): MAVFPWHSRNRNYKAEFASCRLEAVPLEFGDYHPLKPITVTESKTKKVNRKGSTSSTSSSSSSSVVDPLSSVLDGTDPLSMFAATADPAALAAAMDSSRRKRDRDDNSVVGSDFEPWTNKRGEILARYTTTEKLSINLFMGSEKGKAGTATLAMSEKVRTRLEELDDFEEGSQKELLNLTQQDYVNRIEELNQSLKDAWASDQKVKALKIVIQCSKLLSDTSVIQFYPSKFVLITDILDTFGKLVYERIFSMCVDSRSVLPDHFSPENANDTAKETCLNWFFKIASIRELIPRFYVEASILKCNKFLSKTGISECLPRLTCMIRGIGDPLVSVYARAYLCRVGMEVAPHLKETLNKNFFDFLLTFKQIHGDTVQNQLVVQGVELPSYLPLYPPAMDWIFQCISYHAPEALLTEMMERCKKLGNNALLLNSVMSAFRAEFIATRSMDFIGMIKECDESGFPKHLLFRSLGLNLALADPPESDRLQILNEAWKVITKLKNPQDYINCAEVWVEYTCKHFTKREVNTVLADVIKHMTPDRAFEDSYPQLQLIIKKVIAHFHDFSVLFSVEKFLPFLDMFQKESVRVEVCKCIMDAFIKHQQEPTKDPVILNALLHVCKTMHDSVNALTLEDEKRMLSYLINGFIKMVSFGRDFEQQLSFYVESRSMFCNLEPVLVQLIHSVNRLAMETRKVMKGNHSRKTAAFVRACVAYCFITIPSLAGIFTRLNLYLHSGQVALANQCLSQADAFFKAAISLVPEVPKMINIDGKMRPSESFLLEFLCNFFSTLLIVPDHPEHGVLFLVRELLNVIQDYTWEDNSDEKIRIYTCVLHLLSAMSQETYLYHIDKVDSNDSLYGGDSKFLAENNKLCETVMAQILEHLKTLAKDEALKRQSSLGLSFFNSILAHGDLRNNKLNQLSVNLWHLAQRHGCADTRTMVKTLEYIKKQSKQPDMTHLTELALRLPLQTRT
inactive: [1] 0.024 | [2] -0.031 | [3] -0.052 | [4] -0.022 | Nexturastat A 0.05 | vemurafenib 0.003 | [5] 0.049 | [6] 0.086 | givinostat 0.03 | barasertib 0.07 | [7] 0.021 | [8] -0.038 | epoxomicin 0.003 | [9] -0.014 | [10] 0.071 | [11] 0.005 | rosiglitazone 0.072 | [12] -0.076 | [13] -0.099
active: volasertib -0.365

VPS8 (UniProt Q8N3P4)
UniProt Q8N3P4, sequence (Q8N3P4 whole entry, looked up): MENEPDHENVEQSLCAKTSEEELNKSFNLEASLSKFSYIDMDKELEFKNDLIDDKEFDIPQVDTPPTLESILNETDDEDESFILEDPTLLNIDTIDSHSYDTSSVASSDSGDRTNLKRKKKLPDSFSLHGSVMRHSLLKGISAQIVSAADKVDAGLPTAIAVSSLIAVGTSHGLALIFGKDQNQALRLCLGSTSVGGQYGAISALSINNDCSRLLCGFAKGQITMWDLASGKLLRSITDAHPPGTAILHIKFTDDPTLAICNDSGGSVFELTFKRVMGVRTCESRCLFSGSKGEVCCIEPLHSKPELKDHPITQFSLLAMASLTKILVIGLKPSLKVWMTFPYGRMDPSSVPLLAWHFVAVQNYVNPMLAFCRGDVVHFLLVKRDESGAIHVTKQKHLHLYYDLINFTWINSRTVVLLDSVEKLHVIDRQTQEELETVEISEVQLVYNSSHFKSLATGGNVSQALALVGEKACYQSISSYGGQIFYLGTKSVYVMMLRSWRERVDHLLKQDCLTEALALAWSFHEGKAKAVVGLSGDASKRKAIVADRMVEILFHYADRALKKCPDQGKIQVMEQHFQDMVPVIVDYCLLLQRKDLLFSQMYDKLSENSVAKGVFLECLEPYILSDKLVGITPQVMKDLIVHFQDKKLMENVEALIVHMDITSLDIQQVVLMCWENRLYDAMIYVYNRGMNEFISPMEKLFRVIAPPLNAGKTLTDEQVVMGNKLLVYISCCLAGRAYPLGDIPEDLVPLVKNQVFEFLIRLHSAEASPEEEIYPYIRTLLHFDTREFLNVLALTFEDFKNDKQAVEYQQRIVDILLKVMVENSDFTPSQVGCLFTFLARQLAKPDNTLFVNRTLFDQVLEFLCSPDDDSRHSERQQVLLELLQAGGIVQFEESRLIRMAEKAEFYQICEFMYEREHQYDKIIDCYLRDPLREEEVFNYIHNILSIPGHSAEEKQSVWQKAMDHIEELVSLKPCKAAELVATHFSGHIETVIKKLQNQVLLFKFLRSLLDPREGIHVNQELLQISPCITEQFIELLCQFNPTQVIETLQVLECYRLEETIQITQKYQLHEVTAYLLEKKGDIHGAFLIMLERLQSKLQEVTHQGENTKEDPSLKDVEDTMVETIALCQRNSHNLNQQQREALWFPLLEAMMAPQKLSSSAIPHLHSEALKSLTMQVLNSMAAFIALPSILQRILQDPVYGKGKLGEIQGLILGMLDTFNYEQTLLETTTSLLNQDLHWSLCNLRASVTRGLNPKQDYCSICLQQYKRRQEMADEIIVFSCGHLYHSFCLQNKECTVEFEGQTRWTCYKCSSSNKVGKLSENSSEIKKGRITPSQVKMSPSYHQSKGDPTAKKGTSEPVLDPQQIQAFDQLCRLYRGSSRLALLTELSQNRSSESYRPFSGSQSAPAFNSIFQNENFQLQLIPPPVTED
inactive: [1] -0.011 | [2] -0.003 | [3] -0.034 | [4] 0.058 | Nexturastat A 0.032 | vemurafenib 0.048 | [5] 0.126 | [6] -0.04 | givinostat 0.014 | barasertib 0.028 | [7] -0.087 | [8] 0.079 | epoxomicin -0.015 | [9] -0.068 | [10] -0.038 | [11] 0.001 | rosiglitazone 0.118 | [12] -0.023
active: volasertib -0.647 | [13] -0.332
